The text below walks through data of PubChem BioAssay (EPA / NIEHS).

Results filed as inconclusive are left out. Calls of active or inactive are those of the source. How the source made its calls, unless noted: active means hit-call score of the fitted dose curve at least 0.9, where 1 is the maximum; inactive means score below 0.9.

Test [1] can be described thus: CCTE_Deisenroth_AIME_384WELL_CTox_Inactive: Cytotoxicity Assessment (CTOX) in CCTE's 384-well Estrogen Receptor Transactivation Assay without AIME metabolic competence (metabolism negative), Deisenroth Lab (AID 2284039; active means hit-call score of the fitted dose curve at least 0.9, where 1 is the maximum;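 further: cell viability via live-cell protease substrate cleaved to fluorescent probe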). Put shortly: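 VM7Luc4E2 human breast cells received conditioned medium from a 2 h incubation of chemical with alginate-water microspheres (no S9), then were exposed 24 h. Viability was read as protease-substrate cleavage to a fluorescent probe; loss of signal was fitted bidirectionally over 0.002–200 uM.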

A short description of test [2]: CCTE_Shafer_MEA_acute_per_network_burst_spike_number_std: CCTE's Neural Acute Assay for Standard Deviation of Number of Spikes in a Network Burst, Shafer Lab (AID 2284020).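 Further: fitted for decrease in spike-number SD versus DMSO so actives lower it.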 Put shortly:
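Spontaneous network activity of primary rat cortical neurons is recorded extracellularly before and after a 40-min compound exposure (0.03-40 uM) at 37 C. The endpoint is the well's percent change in burst spike-number SD.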

Test [3] in a line: CCTE_Shafer_MEA_acute_per_network_burst_electrodes_number_mean: CCTE's Neural Acute Assay for Mean Number of Electrodes in a Network Burst, Shafer Lab (AID 2284021).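 Further: curves fitted for decreases only so hits reduce electrodes per burst.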 Summed up: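 Cultures of rat cortex neurons were exposed on DIV 13 or 15 to compounds at 0.03-40 uM in at least three wells each. Activity over 40 min before and 40 min after exposure at 37 C gave the percent change in electrodes per network burst.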

Test [4] can be described thus: CCTE_Shafer_MEA_acute_network_burst_percentage: CCTE's Neural Acute Assay for Percentage of Network Bursts, Shafer Lab (AID 2284022).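 Further: curves fitted for loss so actives lower network burst percentage.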 Summed up:
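Cortical neurons from rat were grown over microelectrode arrays and used on day 13 or 15 in vitro. Wells with at least 10 active electrodes received test chemical at 0.03-40 uM. Activity during 40 min of exposure was compared with the preceding 40-min baseline.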

Test [5] can be described thus: CCTE_Shafer_MEA_acute_cross_correlation_area: CCTE's Neural Acute Assay for Area of Cross Correlation, Shafer Lab (AID 2284024).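 Further: rat primary cortical neuron networks on 48-well MEA at DIV 13 or 15 with 40 min exposure; area under pooled inter-electrode spike cross-correlation near zero lag as percent change from own baseline; curves fitted for loss of cross-correlation area so actives lower synchrony.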 Put shortly:
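Acute exposure of mature rat cortical networks (day 13 or 15 post-plating) to 0.03-40 uM compound. Spontaneous spiking on MEA, 40 min pre- and post-dose at 37 C.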

Test [6] can be described thus: CCTE_Shafer_MEA_acute_cross_correlation_HWHM: CCTE's Neural Acute Assay for Cross Correlation at Half Width at Half Maximum, Shafer Lab (AID 2284026).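 Further: percent change per well from pre-dose baseline in spike cross-correlogram half width; hits are a decrease in cross-correlogram half width relative to DMSO.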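 On outcome: spontaneous network firing of rat primary cortical neurons on multiwell microelectrode arrays.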 Summed up:
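Primary cortex (rat), MEA, DIV 13/15; compound 0.03-40 uM; 40 min pre + 40 min post at 37 C; spike threshold 8x rms; wells need ≥10 active electrodes; endpoint = % change in cross-correlogram HWHM vs baseline, DMSO negative control.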

Test [7] in a line: CCTE_Shafer_MEA_dev_firing_rate_mean: CCTE's Neural Network Formation Assay for Mean Firing Rate, Shafer Lab (AID 2284031). Put shortly:
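Primary rat cortical neurons on 48-well MEA plates, exposed from plating day 0 with dosing renewed on DIV 5 and 9. Mean well firing rate over active electrodes, recorded days 5, 7, 9, 12, summarised as trapezoidal AUC.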

Test [8] in a line: CCTE_Shafer_MEA_dev_per_burst_spike_percent: CCTE's Neural Network Formation Assay for Percent of Spikes in a Burst, Shafer Lab (AID 2284032). Summed up:
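Rat primary cortical neurons on 16-electrode MEA wells, dosed from plating day 0 for 12 days with renewal on DIV 5 and 9; spikes-in-bursts percentage averaged over bursting electrodes, collapsed as AUC across days 5, 7, 9, 12; loss direction versus DMSO.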

Test [9] concerns the target Estrogen receptor (Homo sapiens) (UniProt P03372). The experiment in a line: CCTE_Deisenroth_AIME_384WELL_LUC_Active: CCTE's 384-well Estrogen Receptor Transactivation Assay with AIME metabolic competence (ERTA luciferase; metabolism positive), Deisenroth Lab (AID 2284030; active means hit-call score of the fitted dose curve at least 0.9, where 1 is the maximum). Put shortly:
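In this metabolism-positive format, a 2-hour exposure to alginate-immobilized rat S9 precedes a 24 hour luciferase transactivation readout in VM7Luc4E2 cells. Dosing spans 10 concentrations from 0.002 to 200 uM.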

Test [10] has the same target. The experiment in a line: CCTE_Deisenroth_AIME_384WELL_LUC_Inactive: CCTE's 384-well Estrogen Receptor Transactivation Assay without AIME metabolic competence (ERTA luciferase; metabolism negative), Deisenroth Lab (AID 2284038; active means hit-call score of the fitted dose curve at least 0.9, where 1 is the maximum;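 further: hits raise estrogen receptor luciferase signal so potencies reflect agonists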). Put shortly: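 Metabolism-negative mode: chemicals (10-point, 0.002–200 uM) held 2 h with alginate-water microspheres, then conditioned medium applied to VM7Luc4E2 cells for 24 h. Luciferase induction referenced to 17beta-estradiol.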

Sequence of Estrogen receptor (Homo sapiens) (P03372 whole entry, looked up): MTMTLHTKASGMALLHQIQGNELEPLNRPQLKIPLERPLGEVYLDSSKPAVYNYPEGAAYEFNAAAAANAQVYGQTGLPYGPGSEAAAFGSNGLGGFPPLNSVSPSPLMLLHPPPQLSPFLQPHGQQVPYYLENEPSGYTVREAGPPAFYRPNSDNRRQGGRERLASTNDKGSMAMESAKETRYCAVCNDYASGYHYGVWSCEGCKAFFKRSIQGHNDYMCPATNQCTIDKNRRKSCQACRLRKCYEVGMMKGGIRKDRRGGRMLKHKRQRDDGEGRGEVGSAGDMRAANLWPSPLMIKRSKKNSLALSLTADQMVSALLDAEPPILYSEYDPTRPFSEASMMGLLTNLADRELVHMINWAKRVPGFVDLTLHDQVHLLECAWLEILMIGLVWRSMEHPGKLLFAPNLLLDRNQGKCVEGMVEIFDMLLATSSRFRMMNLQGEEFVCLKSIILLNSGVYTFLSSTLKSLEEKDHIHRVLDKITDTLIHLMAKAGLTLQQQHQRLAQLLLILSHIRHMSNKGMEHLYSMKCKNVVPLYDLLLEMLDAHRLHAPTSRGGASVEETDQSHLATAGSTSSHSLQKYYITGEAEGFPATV

Regarding `CN1C(=O)c2ccccc2C1=O`, the compound was classed as inactive in test [1].

`O=C(Nc1ccc2c(O)c(N=Nc3ccc(N=Nc4ccc(S(=O)(=O)O)cc4)cc3)c(S(=O)(=O)O)cc2c1)c1ccccc1`: the compound was classed as inactive in [2], in test [3], in test [4], in [5] and in test [6].

Usually AC50 stands for the midpoint of the concentration-response curve, whichever way the signal moves. Regarding `Nc1ccc2cc(S(=O)(=O)O)cc(O)c2c1N=Nc1ccccc1C(F)(F)F`, the AC50 in test [1] is 38.2 µM (active).

With `C=CC(C)(O)CCC=C(C)C` (stereo not given), the compound was called inactive in [2], in test [3], in [5], in test [6] and in test [1]. The AC50 in test [4] is 3 nM (active).

As to `COc1ccccc1N=Nc1c(S(=O)(=O)O)cc2cc(S(=O)(=O)O)cc(NC(C)=O)c2c1O`, the AC50 in [1] is 42.9 µM (active).

`FC(F)(F)COCC(F)(F)F`: the result in test [7] and in [8] was inactive.

Regarding `CN(C)C(=S)SC(=S)N(C)C`, the outcome in [2], in test [3], in [5] and in [6] was inactive. In [4], the AC50 is 3390 nM (active).

Take `CCCCC(CC)COC(=O)c1ccc(O)cc1` (stereo not given): in [1], the half-maximal activity concentration (AC50) is 61.6 µM (active).

On to `O=C(CC(=O)c1ccccc1)c1ccccc1`, for which the outcome in test [1] was inactive.

Take `CC(CN=Cc1ccccc1O)N=Cc1ccccc1O` (stereo not given): the outcome in test [2], in [3], in [4] and in test [5] was inactive. In addition, the AC50 in [6] is 15 µM (active).

For `CCCCCCCCC=CCCCCCCCC1=NCCN1CCO`, the call in [1] was inactive.

Regarding `CCCCCCCCCCCC(=O)OCC(O)CO` (stereo not given), the compound was classed as inactive in [9], in test [10] and in [1].

With `CCCCCCC(C)(C)S`, the outcome in test [1] was inactive.

On to `CC1(C)CCC[C@]2(C)[C@H]3CCO[C@]3(C)CC[C@@H]12`, for which the result in [2], in test [3], in test [4], in test [5] and in [6] was inactive.

As to `O=[N+]([O-])c1ccc(O)cc1C(F)(F)F`, the half-maximal activity concentration (AC50) in [1] was 34.9 µM (active).

With `Nc1ccc(N)c2c1C(=O)c1ccccc1C2=O`, in [1], the AC50 was 28.9 µM (active).
